The target of the experiment is Genome polyprotein (Dengue virus type 2 (strain 16681-PDK53)) (UniProt P29991). The experiment is described as follows: Dengue-2 NS5 methyltransferase inhibitors, primary screen, biochemical, confirmation dose response (AID 588689). The settings on record: Dengue-2 NS5 methyltransferase capping enzyme assay, at 25 µM, stronger effect = higher value.
Setting [1] is: measured here: pilot screen replicate inhibition.

The structures appear in SMILES notation. In all, about 340,000 compounds went through this assay and about 1,000 (0.29%) were called active. Rule as the data show it: inconclusive = inhibition above about 29% without an active follow-up result; inactive = below that. A selection follows. Potency and affinity values are given separately.

The inhibition is the drop in the measured response relative to a control, in per cent.

Genome polyprotein (Dengue virus type 2 (strain 16681-PDK53)), sequence (P29991 whole entry, looked up): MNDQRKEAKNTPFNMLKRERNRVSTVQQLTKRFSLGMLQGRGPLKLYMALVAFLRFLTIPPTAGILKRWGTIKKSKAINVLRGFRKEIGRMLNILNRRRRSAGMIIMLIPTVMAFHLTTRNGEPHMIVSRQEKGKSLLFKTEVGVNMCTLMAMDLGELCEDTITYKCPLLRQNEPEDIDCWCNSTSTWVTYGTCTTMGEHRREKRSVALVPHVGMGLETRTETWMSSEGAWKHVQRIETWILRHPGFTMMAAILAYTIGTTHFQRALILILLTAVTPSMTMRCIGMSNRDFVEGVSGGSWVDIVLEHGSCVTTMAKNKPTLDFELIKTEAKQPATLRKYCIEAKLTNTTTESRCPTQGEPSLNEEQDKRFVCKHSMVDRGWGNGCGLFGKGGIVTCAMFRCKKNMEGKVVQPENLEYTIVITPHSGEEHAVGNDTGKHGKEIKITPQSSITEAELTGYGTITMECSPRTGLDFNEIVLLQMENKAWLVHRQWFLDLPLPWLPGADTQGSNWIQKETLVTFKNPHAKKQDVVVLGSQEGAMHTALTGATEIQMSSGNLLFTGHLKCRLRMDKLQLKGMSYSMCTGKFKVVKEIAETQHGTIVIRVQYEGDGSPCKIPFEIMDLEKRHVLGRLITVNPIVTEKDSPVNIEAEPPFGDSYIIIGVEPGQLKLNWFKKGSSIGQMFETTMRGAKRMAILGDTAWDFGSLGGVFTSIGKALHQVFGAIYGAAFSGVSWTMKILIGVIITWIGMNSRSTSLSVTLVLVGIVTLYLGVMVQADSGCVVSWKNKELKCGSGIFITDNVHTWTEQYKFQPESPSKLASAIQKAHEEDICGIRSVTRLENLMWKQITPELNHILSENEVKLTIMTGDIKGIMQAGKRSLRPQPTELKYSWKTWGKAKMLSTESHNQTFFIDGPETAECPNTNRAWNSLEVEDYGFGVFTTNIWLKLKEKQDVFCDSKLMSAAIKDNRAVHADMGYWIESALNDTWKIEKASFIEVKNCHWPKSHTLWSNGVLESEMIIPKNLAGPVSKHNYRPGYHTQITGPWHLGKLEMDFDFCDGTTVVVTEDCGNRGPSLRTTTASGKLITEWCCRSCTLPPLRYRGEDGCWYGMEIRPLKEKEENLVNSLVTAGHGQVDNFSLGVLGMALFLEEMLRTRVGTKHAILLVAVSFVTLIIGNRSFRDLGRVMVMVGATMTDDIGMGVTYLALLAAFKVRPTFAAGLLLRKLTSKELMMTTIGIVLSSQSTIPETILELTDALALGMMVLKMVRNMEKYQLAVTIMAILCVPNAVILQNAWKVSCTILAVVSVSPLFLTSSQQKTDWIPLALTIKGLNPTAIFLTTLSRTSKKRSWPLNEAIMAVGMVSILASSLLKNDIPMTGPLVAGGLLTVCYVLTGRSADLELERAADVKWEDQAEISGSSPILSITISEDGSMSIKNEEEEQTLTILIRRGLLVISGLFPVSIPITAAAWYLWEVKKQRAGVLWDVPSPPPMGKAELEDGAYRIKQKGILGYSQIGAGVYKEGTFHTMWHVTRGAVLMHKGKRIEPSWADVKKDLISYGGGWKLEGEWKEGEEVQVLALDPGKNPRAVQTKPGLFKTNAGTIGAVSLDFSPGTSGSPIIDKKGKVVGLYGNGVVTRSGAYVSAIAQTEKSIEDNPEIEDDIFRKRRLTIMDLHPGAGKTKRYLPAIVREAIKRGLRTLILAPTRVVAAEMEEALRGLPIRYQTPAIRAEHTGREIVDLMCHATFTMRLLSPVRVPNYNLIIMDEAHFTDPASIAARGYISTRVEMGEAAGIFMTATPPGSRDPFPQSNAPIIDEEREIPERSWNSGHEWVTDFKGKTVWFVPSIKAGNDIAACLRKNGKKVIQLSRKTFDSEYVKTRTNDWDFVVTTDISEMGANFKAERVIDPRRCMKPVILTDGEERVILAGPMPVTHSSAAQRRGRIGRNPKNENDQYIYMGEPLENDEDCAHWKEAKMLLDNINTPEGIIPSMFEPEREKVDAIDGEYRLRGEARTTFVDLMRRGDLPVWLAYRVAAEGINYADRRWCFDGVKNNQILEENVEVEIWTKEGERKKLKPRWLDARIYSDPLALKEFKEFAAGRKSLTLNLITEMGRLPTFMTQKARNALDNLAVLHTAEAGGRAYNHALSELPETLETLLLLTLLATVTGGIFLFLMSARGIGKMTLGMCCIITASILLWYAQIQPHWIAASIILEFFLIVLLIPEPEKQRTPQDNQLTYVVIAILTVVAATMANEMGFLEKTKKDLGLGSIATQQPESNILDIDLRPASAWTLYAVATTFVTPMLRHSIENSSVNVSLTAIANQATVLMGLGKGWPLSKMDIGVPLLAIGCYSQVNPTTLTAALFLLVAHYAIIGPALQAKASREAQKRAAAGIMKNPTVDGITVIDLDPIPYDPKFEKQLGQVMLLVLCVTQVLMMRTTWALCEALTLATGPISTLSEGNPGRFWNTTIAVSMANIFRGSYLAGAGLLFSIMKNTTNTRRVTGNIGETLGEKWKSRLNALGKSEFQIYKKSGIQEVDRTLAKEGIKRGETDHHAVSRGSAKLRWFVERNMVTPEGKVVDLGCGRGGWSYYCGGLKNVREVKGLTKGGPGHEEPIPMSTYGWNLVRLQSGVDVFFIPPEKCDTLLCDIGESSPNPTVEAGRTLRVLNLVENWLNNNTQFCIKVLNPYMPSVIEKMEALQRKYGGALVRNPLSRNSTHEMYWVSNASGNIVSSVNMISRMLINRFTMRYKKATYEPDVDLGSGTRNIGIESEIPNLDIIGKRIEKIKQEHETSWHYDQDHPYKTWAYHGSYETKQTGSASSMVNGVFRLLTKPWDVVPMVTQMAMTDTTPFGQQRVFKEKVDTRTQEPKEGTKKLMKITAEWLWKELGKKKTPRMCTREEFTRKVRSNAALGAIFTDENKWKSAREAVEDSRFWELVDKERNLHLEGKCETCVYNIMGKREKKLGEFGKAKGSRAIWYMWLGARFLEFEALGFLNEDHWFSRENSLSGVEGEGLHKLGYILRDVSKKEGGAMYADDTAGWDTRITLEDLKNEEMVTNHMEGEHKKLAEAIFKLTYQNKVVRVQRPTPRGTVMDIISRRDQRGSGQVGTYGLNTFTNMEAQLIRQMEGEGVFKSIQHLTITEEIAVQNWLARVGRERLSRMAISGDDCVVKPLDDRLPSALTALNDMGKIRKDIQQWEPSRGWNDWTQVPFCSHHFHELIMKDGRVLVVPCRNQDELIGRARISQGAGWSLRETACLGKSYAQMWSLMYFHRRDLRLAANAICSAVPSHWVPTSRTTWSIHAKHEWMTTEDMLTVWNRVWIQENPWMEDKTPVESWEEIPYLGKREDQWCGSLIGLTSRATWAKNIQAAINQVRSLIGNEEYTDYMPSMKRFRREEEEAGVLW

For `O=C(O)c1cccc(-c2ccc(/C=C3/SC(=Nc4ccccc4)N(Cc4cccnc4)C3=O)o2)c1`, the inhibition is 3.26% (inactive).

Turning to `CCN=C1S/C(=C\c2ccc(-c3cccc(C(=O)O)c3)o2)C(=O)N1CC`, the inhibition is 0.91% (inactive). In the case of `COc1ccc(C(=O)CN2C(=O)NC3(CCCc4ccccc43)C2=O)cc1` (stereo not drawn), the inhibition was -6.6% (inactive). Still for that read-out and setting: under `O=C(O)Cn1c(CC(=O)N2CCCC2)nc2ccccc21` stands 2.7% (inactive); under `N#C/C(=C\c1ccc(-c2ccccc2[N+](=O)[O-])o1)C(N)=O`, -6.96% (inactive).

Consider `CC1=C(C#N)C(=O)NC(=O)/C1=C\c1ccc(-c2ccc(C)cc2[N+](=O)[O-])o1`, for which the inhibition is 23.7% (inactive).

Take `N#C/C(=C/c1ccc(-c2ccccc2[N+](=O)[O-])o1)C(N)=O`: the inhibition was -17.5% (inactive). The same measure, in the same setting: the value for `O=C(O)/C(=C\c1ccc(-c2ccccc2[N+](=O)[O-])o1)c1ccccc1` was 25.4% (inactive). The same measure, in the same setting: under `CCOC(=O)c1cc(-c2ccc(/C=C3/C(=O)NC(=O)C(C#N)=C3C)o2)ccc1Cl` stands 44.5% (inactive); under `O=[N+]([O-])c1ccccc1-c1ccc(/C=N/n2cnnc2)o1`, 1.62% (inactive); under `CCN1C(=O)[C@H]2[C@@H](c3ccc(C)cc3)N3C(=O)N(c4cccc(Cl)c4)C(=O)[C@@]3(Cc3ccccc3)[C@H]2C1=O`, 0% (inactive). Still for that read-out and setting: the value for `NC(=O)CSc1oc(-c2ccc(F)cc2)nc1S(=O)(=O)c1ccccc1` was -9.82% (inactive). Take `Cc1ccccc1NC(=O)C1CCC(=O)N1` (stereo not drawn): the inhibition was -6.11% (inactive). Same read-out and setting: the value for `O=C(CNC(=O)c1cccc(S(=O)(=O)N2CCc3ccccc32)c1)Nc1ccccc1Br` was 2.25% (inactive); that for `CSc1ccc(/C=N/Nc2ccc(Cl)c(C(=O)O)c2)cc1` was -1.45% (inactive); that for `O=C(O)c1cc(N/N=C/c2ccncc2)ccc1Cl` was -3.81% (inactive). Same read-out and setting: the value for `COC(=O)C1SCC2C(=O)N(Cc3ccc(F)cc3)CC(=O)N21` (stereo not drawn) was -5.39% (inactive); that for `Cn1c(SCC(=O)Nc2ccc3nc(SCC(=O)N4CCCC4)sc3c2)nnc1-c1ccc(N)cc1` was 9.65% (inactive); that for `O=c1c2ccccc2nc(SCc2cc([N+](=O)[O-])cc3c2OCOC3)n1-c1ccccc1` was -2.94% (inactive). Same read-out and setting: the value for `COc1ccc(OC)c(NC(=O)Nc2cccnc2)c1` was 1.62% (inactive); that for `Cc1cc(C)c(NC(=O)CN2C(=O)NC3(CCCCC3)C2=O)c(Cl)c1` was -4.81% (inactive); that for `CCCCn1nc(NS(=O)(=O)c2cccc3nonc23)c2cc3cccc(C)c3nc21` was 27.8% (inactive). For the compound `CCCn1nc(NS(=O)(=O)c2cccc3nonc23)c2cc3ccccc3nc21`, the inhibition is 0.45% (inactive). Consider `COc1ccc(S(=O)(=O)NCC2CCCN(C(=O)CSC)C2)cc1` (stereo not drawn), for which the inhibition is -2.61% (inactive). Further, under setting [1], the inhibition was 0.01%. Turning to `C=CCN(C(=O)Cc1cccs1)c1nc(-c2ccc(S(C)(=O)=O)cc2)cs1`, the inhibition was -10.3% (inactive). On the same count and under the same terms, the value for `Cc1[nH][nH]c(=O)c1C(c1ccc(-c2cccc(C(=O)O)c2)o1)c1c(C)[nH][nH]c1=O` was 21.1% (inactive); that for `Cc1[nH][nH]c(=O)c1C(c1ccc(-c2ccccc2C(=O)O)o1)c1c(C)[nH][nH]c1=O` was 39% (inactive); that for `Cc1cc(S(=O)(=O)N2CCCOC2CNC(=O)C(=O)NCCc2ccco2)ccc1F` (stereo not drawn) was 0.64% (inactive). Same read-out and setting: the value for `COc1ccccc1OCCNC(=O)C(CCSC)NS(=O)(=O)c1ccccc1F` (stereo not drawn) was -7.2% (inactive); that for `CC(Oc1ccccc1)C(=O)NNS(=O)(=O)c1ccc([N+](=O)[O-])cc1` (stereo not drawn) was -1.92% (inactive); that for `COc1ccc(-n2c(SCC(=O)Nc3cc(C)on3)nc3ccc(O)cc3c2=O)cc1OC` was -6.42% (inactive). Turning to `O=[N+]([O-])c1cccc(/C=N/N=C\c2ccccc2)c1`, the inhibition was -0.78% (inactive).

In the case of `O=C1NC(=S)N/C1=C/c1cccc([N+](=O)[O-])c1`, the inhibition was 1.48% (inactive). The same measure, in the same setting: the value for `NS(=O)(=O)c1ccc(NCc2c(F)cccc2Cl)cc1` was 4.17% (inactive); that for `O=C(O)c1cc(NCc2c(F)cccc2Cl)ccc1N1CCOCC1` was -2.05% (inactive). Still for that read-out and setting: the value for `CN1CCC(=NNC(=O)c2ccco2)CC1` was 17.7% (inactive); that for `Cc1ccccc1C(=O)NC(=S)Nc1ccc2[nH]c(=O)[nH]c2c1` was -1.8% (inactive). For the compound `C[C@H](CO)N1C[C@H](C)[C@@H](CN(C)S(=O)(=O)c2ccc(F)cc2)Oc2ccc(NS(=O)(=O)c3ccccc3)cc2C1=O`, the inhibition was 0.4% (inactive). Same read-out and setting: the value for `Cc1c(N=c2scc(-c3ccccc3)n2C)c(=O)n(-c2ccccc2)n1C` was -7.91% (inactive); that for `CC1=CC(=Nc2c(C)n(C)n(-c3ccccc3)c2=O)C=C(C)C1=O` was 2.89% (inactive). Still for that read-out and setting: under `Cc1c(N=C2C(=O)Nc3ccccc32)c(=O)n(-c2ccccc2)n1C` stands 2.78% (inactive); under `CCC(C)C1=CC(=Nc2c(C)n(C)n(-c3ccccc3)c2=O)C=C(C(C)CC)C1=O` (stereo not drawn), 4.41% (inactive). On the same count and under the same terms, the value for `CCC1CCCCN1C(=O)COc1ccc(S(=O)(=O)N2CCOCC2)cc1Cl` (stereo not drawn) was -7.51% (inactive). For the compound `CCOC(=O)c1c(-c2ccccc2)oc2ccc(OCC(=O)O)cc12`, the inhibition is -1.55% (inactive). The same measure, in the same setting: under `CC1CCCCC1NC(=O)c1nnc(Cc2ccc(Cl)cc2)o1` (stereo not drawn) stands -2.17% (inactive); under `Cc1cc(-n2c(C)cc(C(=O)CSc3nncn3C(C)C)c2C)no1`, -1.44% (inactive); under `COC(=O)c1ccc([C@H](NC(=O)c2ccco2)[C@]2(C)C[C@H]2C2CCCCC2)cc1`, -7.21% (inactive). Same read-out and setting: the value for `COc1ccc(C(=O)c2ccc(N3CCN(C(=O)c4ccc(F)cc4)CC3)c(F)c2)cc1Br` was 4.82% (inactive).

Regarding `Cc1ccccc1/C=C1\Oc2ccccc2C1=O`, the inhibition was 1.3% (inactive). Same read-out and setting: under `O=C1Oc2ccccc2C(=O)/C1=C\N1CCN(c2ccccc2)CC1` stands -8.28% (inactive). Same read-out and setting: under `Cc1cc(C(=O)NNC(=O)c2c(-c3c(Cl)cccc3Cl)noc2C)no1` stands 0% (inactive); under `CCc1ccc(OCC(O)CN2CCN(c3ccc(OC)cc3)CC2)cc1` (stereo not drawn), -3.27% (inactive).

In the case of `O=C(c1ccccc1)c1ccc(Oc2ccc(C(=O)O)c(C(=O)O)c2)cc1`, the inhibition was 2.64% (inactive). The inhibition under setting [1] is -1.5%. As to `CC(C)(C)C(=O)Nc1ccc(C(=O)Nc2cccc(Oc3ccc(C(=O)O)c(C(=O)O)c3)c2)cc1`, the inhibition was 9.79% (inactive). Besides, under setting [1], the inhibition is -1.52%. Regarding `COc1cc(-c2nc3ccccn3c2/N=C/c2ccc(F)cc2)ccc1O`, the inhibition is -1.47% (inactive).

The values are drawn from PubChem BioAssay AID588689 (Southern Research Specialized Biocontainment Screening …, 2011).
